For 40 compounds, Potency results are on record in PubChem BioAssay (Tox21).

Where “and” joins values, the source holds several entries; their conditions need not be identical. Equal values may be shown once. Inconclusive results are not listed. Entries that show only a call come without a potency. Some structures have more than one record in an assay (separate samples or runs), and their calls can disagree. Calls of active or inactive are those of the source. Calls follow the shape of the dose curve; as a rule, active = well fitted cell-killing curve with a large enough effect in the repeat runs; inconclusive = weak or mixed curves; inactive = flat fitted curve, though single readings scatter.
Potency is read from the fitted curve at half-maximal effect.

The nature of this assay: qHTS assay to identify small molecule antagonists of the estrogen receptor beta (ER-beta) signaling pathway - cell viability counter screen (AID 1259382). Also: nearly all actives have a fitted effect of over 55% in size. The conditions noted are these: ER-beta-UAS-bla HEK293T viability, CellTiter-Glo luminescence, 16 h; series mostly up to 92.4 µM. The source says:
U.S. Tox21 Program National Center for Advancing Translational Sciences [NCATS] NIH Chemical Genomics Center [NCGC] U.S. Environmental Protection Agency [EPA] National Institutes of Environmental Health Sciences [NIEHS] National Toxicology Program [NTP] U.S. Food and Drug Administration [FDA] Tox21 Assay Overview: Estrogen receptor (ER), a nuclear hormone receptor, plays an important role in development, metabolic homeostasis and reproduction. Two subtypes of ER, ER-alpha and ER-beta, have similar expression patterns with some uniqueness in both types. Endocrine disrupting chemicals (EDCs) and their interactions with steroid hormone receptors like ER causes disruption of normal endocrine function. To identify the compounds that inhibit ER signaling, an ER-beta-UAS-bla GripTite cell line (Life Technologies, Madison, WI, USA) containing a beta-lactamase reporter gene under the control of an UAS response element was used to screen Tox21 10K compound library. The cytotoxicity of the Tox21 compound library against the ER-beta-bla cell line was tested in parallel by measuring the cell viability using CellTiter-Glo assay in the same wells.
Tox21 Assay Protocol Summary: ER-beta-UAS-bla HEK293T cells were dispensed at 2,000 cells/4 uL of assay medium containing 2% charcoal stripped FBS per well into black wall/clear-bottom 1536-well plates using a Multidrop Combi (ThermoFisher Scientific, Waltham, MA) dispenser. After the assay plates were incubated at a 37C and 5% CO2 for 6 hr, 23 nL of compounds dissolved in DMSO, positive controls or DMSO only was transferred to the assay plate by a Pintool station (Kalypsys, San Diego, CA), followed by addition of 1 uL (1nM as final concentration) of 17-beta-estradiol (E2) in assay medium using a Flying Reagent Dispenser (FRD, Aurora Discovery, San Diego, CA). The plates were incubated at 37C and 5% CO2 for 16 hr. Then 1 uL of LiveBLAzer B/G FRET substrate was added using a Flying Reagent Dispenser, the plates were incubated at room temperature for 2 hours, and fluorescence intensity was measured by an Envision plate reader (PerkinElmer, Shelton, CT). For cell viability readout that measures cytotoxicity, 4 uL/well of CellTiter-Glo reagent was added into the assay plates using a FRD. After 30 min incubation at room temperature, the luminescence intensity in the plates was measured using a ViewLux (PerkinElmer) plate reader.
Take `CC[C@H]1C[C@@H]2C[C@H]3c4[nH]c5ccc(OC)cc5c4CCN(C2)[C@@H]13`: the Potency entry is “inactive”.

Consider `Cn1cc(C2=C(c3cn(C4CCN(Cc5ccccn5)CC4)c4ccccc34)C(=O)NC2=O)c2ccccc21`, for which the Potency result was “inactive”.

In the case of `N#CC(Cl)Cl`, the Potency result was “inactive”.

Regarding `CCS(=O)(=O)c1cccnc1S(=O)(=O)NC(=O)Nc1nc(OC)cc(OC)n1`, the Potency entry is “inactive”.

Take `Oc1c(Br)c(Br)c(Br)c(Br)c1Br`: the Potency result is “inactive”.

Take `CCCCOP(=O)(CCCC)OCCCC`: the Potency entry was “inactive”.

For `FC(Cl)(Cl)Cl`, the Potency result was “inactive”.

Regarding `ClC1=C(Cl)[C@]2(Cl)[C@H]3[C@H]([C@H]4C=C[C@H]3C4)[C@@]1(Cl)C2(Cl)Cl`, the Potency entry was “inactive”.

As for `CCCCCCCCCCBr`, the Potency entry is “inactive”.

On to `COc1ccc(OC)c(CC(C)N)c1` (stereo not given), for which the Potency entry is “inactive”.

`CCCN(CCC)c1c([N+](=O)[O-])cc(S(N)(=O)=O)cc1[N+](=O)[O-]`: the Potency is 54.9 µM (active).

With `CCCN(CCC)CCc1c[nH]c2ccccc12`, the Potency entry is “inactive”.

Turning to `CC1CCC(C(C)C)C(OC(=O)c2ccccc2N)C1` (stereo not given), the Potency is 60.3 µM (active).

Regarding `O=[N+]([O-])c1ccc2ccc3cccc4ccc1c2c34`, the Potency entry is “inactive”.

Turning to `CCC(C)c1cc([N+](=O)[O-])cc([N+](=O)[O-])c1OC(=O)C=C(C)C` (stereo not given), the Potency result was “inactive”.

In the case of `[Cd+2].[Cl-].[Cl-]`, the Potency is 34.7 µM (active) and 54.5 µM (active).

Regarding `N#CCCO`, the Potency entry is “inactive”.

As to `CCCOCC(=Nc1ccc(Cl)cc1C(F)(F)F)n1ccnc1`, the Potency is 61.1 µM (active).

Turning to `Cc1ccc(C(=O)Cl)cc1`, the Potency entry was “inactive”.

`CC(=O)O[C@H]1CC[C@@]2(C)C(=CC[C@@H]3[C@@H]2CC[C@]2(C)C(=O)CC[C@@H]32)C1`: the Potency entry is “inactive”.

`CC(C)(COCC1CO1)COCC1CO1` (stereo not given): the Potency result is “inactive”.

`Nc1ccccc1C(=O)OC/C=C/c1ccccc1`: the Potency result is “inactive”.

In the case of `CCOP(=S)(OCC)SCS(=O)(=O)CC`, the Potency entry is “inactive”.

With `CC(C)(C)OO`, the Potency result was “inactive”.

Take `c1ccc(OCC2CO2)cc1` (stereo not given): the Potency entry is “inactive”.

With `CCCCCCCCCCCCCCC(Br)C(=O)O` (stereo not given), the Potency result was “inactive”.

Turning to `CN(C)CCc1c[nH]c2cccc(O)c12`, the Potency result was “inactive”.

For `CC(C)CCCCCCCOP(=O)(Oc1ccccc1)Oc1ccccc1`, the Potency entry is “inactive”.

Turning to `CCN(CC)C(=S)[S-].CCN(CC)C(=S)[S-].[Zn+2]`, the Potency is 2.15 µM (active).

`ClC(Cl)=C(c1ccc(Cl)cc1)c1ccc(Cl)cc1`: the Potency entry was “inactive”.

Regarding `CC(c1ccc(O)cc1)c1ccc(O)cc1`, the Potency is 45.5 µM (active) and inactive.

Regarding `O=C1C=CC(=O)c2ccccc21`, the Potency was 27.3 µM (active).

Take `CCCCCCCCCCCCCCCCCCn1cc[n+](C)c1`: the Potency is 30.5 µM (active).

With `C[CH2][Hg][N]1C(=O)C2C(C1=O)C1(Cl)C(Cl)=C(Cl)C2(Cl)C1(Cl)Cl` (stereo not given), the Potency is 11.6 µM (active).

In the case of `CCCSP(=O)(OCC)SCCC`, the Potency result is “inactive”.

With `C=CC(=O)OCC(COC(=O)C=C)(COC(=O)C=C)COC(=O)C=C`, the Potency is 9.69 µM (active).

For the compound `COc1ccc(OC)c(C=O)c1`, the Potency entry was “inactive”.

On to `CCCCCCCCCBr`, for which the Potency entry is “inactive”.

Regarding `[Cl][Sn]([c]1ccccc1)([c]1ccccc1)[c]1ccccc1`, the Potency was 0.82 µM (active).

As for `Oc1ccc(C2(c3ccc(O)cc3)CCCCC2)cc1`, the Potency is 57.9 µM (active).
